Compound activity from PubChem.
KDM4E inh = blocks human JMJD2E demethylase activity; Potency, µM (top dose mostly 57.1 µM), actives largely listed as inhibitors; JMJD2E catalytic domain, FDH-coupled NADH fluorescence (FDH is formaldehyde dehydrogenase); 230,000 tested, 1.6% active; AID 2147; active = well fitted inhibition curve with a large enough effect, not every such curve was filed as active; inconclusive = small, poorly fitted or top-dose-only effect, or another doubt; inactive = no such curve, though single readings can be large or run the other way; also: nearly all actives have a fitted effect of over 50% in size
Target sequence (B2RXH2 1-337 limits assumed): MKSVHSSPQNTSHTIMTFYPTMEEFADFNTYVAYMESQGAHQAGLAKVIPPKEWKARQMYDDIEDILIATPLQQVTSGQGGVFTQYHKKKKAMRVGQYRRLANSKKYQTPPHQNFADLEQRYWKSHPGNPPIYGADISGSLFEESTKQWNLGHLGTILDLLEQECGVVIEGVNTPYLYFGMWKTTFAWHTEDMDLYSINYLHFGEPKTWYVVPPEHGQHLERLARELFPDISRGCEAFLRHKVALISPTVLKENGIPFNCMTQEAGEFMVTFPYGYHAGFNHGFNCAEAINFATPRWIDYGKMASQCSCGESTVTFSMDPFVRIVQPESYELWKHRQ
ALDH1A1 block = blocks purified human ALDH1A1 activity | P00352 | Purified ALDH1A1, NADH fluorescence, propionaldehyde substrate | Potency, µM (highest dose often 75.3 µM), hits mostly inhibitors | 220,000 tested, 7.3% active | AID 1030; active = well fitted inhibition curve with a large enough effect, not every such curve was filed as active; inconclusive = small, poorly fitted or top-dose-only effect, or another doubt; inactive = no such curve, though single readings can be large or run the other way
NPSR antag = neuropeptide S receptor (human) antagonism, cAMP | AID 1461 | CHO-NPSR cells, cAMP TR-FRET, antagonist mode | Potency, µM (highest dose often 38.3 µM), usual class: inhibitors | Q6W5P4 | 220,000 tested, 1% active; also: nearly all actives have a fitted effect of over 50% in size
Target sequence (Q6W5P4 whole entry, looked up): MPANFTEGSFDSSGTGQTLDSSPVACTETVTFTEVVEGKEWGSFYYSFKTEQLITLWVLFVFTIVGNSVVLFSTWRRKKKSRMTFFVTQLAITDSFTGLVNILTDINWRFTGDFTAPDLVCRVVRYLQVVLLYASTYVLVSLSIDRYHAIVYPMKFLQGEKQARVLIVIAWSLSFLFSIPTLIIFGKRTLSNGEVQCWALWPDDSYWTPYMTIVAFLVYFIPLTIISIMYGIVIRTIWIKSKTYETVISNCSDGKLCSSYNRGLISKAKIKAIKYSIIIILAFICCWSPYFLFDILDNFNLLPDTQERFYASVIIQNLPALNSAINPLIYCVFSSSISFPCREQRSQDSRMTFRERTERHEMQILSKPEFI
FBPA coupling cs = inhibits coupling enzyme system, counter-screen for aldolase hits; coupling enzyme system counterscreen, AmpLite Red fluorescence; activity change, negative = inhibition, % at 58.2 µM, hits read low; 290,000 tested, 0.67% active; in the data active = activity change below about -30%
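Counterscreen of the coupled detection system alone, without aldolase: glyceraldehyde-3-phosphate coupling enzymes plus AmpLite Red readout. Compounds at 57.5 uM final, 10 min RT preincubation, 20 min RT reaction, fluorescence 525/598 nm.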
Sfp PPTase inh = blocks B. subtilis Sfp PPTase activity | Q9F4F7 | Biochemical Sfp PPTase activity, qHTS | Potency, µM, usual class: inhibitors | 310,000 tested, 3.5% active | AID 1490;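 also: the enzyme is Sfp with the accession as filed and its product quenches rhodamine fluorescence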
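Fluorescence-quenching assay with 15 nM Sfp, 5 uM rhodamine-CoA and 12.5 uM BHQ-2-labelled ybbR peptide in pH 7.6 Hepes/MgCl2 buffer. Enzyme was pre-incubated with compound for 15 min at room temperature. Rate was taken from the 30-min fluorescence change (525/598 nm).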
RGS12 GoLoco inh = inhibitors of human Gai1-RGS12 GoLoco interaction (red fluorophore) | 230,000 tested, 0.44% active | AID 880 | Potency, µM (top dose mostly 61.6 µM), most hits filed as inhibitors | P63096 | Gai1:RGS12 GoLoco peptide FP, rhodamine, 10 min; active = well fitted inhibition curve with a large enough effect, not every such curve was filed as active; inactive = no such curve, though single readings can be large or run the other way; also: nearly all actives have a fitted effect of over 30% in size
Large screens that a line does not name were inactive; ! = not confirmed by another sample. This is a sample that favours compounds with a hit; in the whole collection about 8.5% have one here. Unless noted, calls follow the shape of the dose curve; as a rule, active = well fitted curve in the direction sought with a large enough effect; inconclusive = small, poorly fitted or top-dose-only effect, or another doubt; inactive = no such curve, though single readings can be large; an effect the other way counts as inactive or inconclusive.

CCS(=O)(=O)Nc1cccc(C2=NN(S(=O)(=O)c3ccc(C)cc3)C(c3ccco3)C2)c1 (configuration not stated)	ALDH1A1 block inconclusive, Sfp PPTase inh 50µM
COc1ccccc1OCCN1CSC(=S)N(C)C1	NPSR antag 3.2µM
O=C(OC(C(=O)NCc1ccc(F)cc1)c1ccccc1)c1ccco1 (configuration not stated)	none (no result: KDM4E inh, ALDH1A1 block, NPSR antag, RGS12 GoLoco inh)
O=C(NC(=S)Nc1cc(C(F)(F)F)ccc1N1CCOCC1)c1sc2ccccc2c1Cl	ALDH1A1 block 7.9µM
COC(=O)c1sccc1NC(=O)Nc1cccc(C)c1C	none (no result: KDM4E inh, ALDH1A1 block, NPSR antag, FBPA coupling cs, RGS12 GoLoco inh)
C/C(Cn1cnc([N+](=O)[O-])n1)=N\NC(=O)c1cccnc1	none
Cc1ccc(-c2n[nH]c(=O)c3ccccc23)cc1N	none
COc1ccc(C(=O)/C=C/c2ccc(OC)c(COc3ccccc3F)c2)cc1	ALDH1A1 block 2.51µM
c1coc(CN(Cc2ccco2)c2ncnc3c2oc2ccccc23)c1	ALDH1A1 block inconclusive, NPSR antag inconclusive, Sfp PPTase inh 28µM
COC(=O)C(CC(C)C)NC(=O)c1ccc([N+](=O)[O-])c(C)c1 (configuration not stated)	none
CNC(=O)c1cc(C(=O)c2ccc(Cl)cc2)c[nH]1	none (no result: KDM4E inh, ALDH1A1 block, NPSR antag, RGS12 GoLoco inh)
O=C1CCCCC1c1cccc2ccccc12 (configuration not stated)	none (no result: NPSR antag, RGS12 GoLoco inh)
OC[C@@H]1O[C@](CO)(O[C@H]2O[C@H](CO)[C@@H](O)[C@H](O)[C@H]2O)[C@H](O)[C@H]1O	none (no result: KDM4E inh, ALDH1A1 block, NPSR antag, FBPA coupling cs, RGS12 GoLoco inh)
O=C1C2ON(c3ccccc3)C(c3cccnc3)C2C(=O)N1Cc1ccccc1 (configuration not stated)	ALDH1A1 block 35µM
Cc1ccc(NS(=O)(=O)c2cccc(C(=O)O)c2)cc1S(=O)(=O)N1CCOCC1	ALDH1A1 block inconclusive
CCOCCCNC(=O)/C(C#N)=C/c1ccc(Cl)c([N+](=O)[O-])c1	KDM4E inh 20µM, ALDH1A1 block 10µM
COc1ccc(NS(=O)(=O)c2cccc(C(=O)N/N=C(\C)c3ccc(-n4ccnc4)cc3)c2)cc1	KDM4E inh inconclusive, ALDH1A1 block inconclusive, FBPA coupling cs -46
CN(C)c1ncc2nc(-c3ccccc3)c(=O)n(Cc3ccc(F)cc3)c2n1	ALDH1A1 block inconclusive (no result: KDM4E inh, NPSR antag)
CCCCn1cnc2c(c1=O)c1nc3ccccc3nc1n2Cc1ccc2c(c1)OCO2	ALDH1A1 block inconclusive, NPSR antag inconclusive
N[C@@H](CSS(=O)(=O)O)C(=O)O	KDM4E inh inconclusive, FBPA coupling cs -76.5, Sfp PPTase inh 44.7µM (no result: NPSR antag)
COc1ccc(CNC(=O)COC(=O)C2CC3C=CC2C3)cc1 (configuration not stated)	ALDH1A1 block 11.2µM
O=C(O)C1C2C=CC(O2)C1C(=O)NCc1ccccc1Br (configuration not stated)	ALDH1A1 block 14.1µM
CCCCOC(=O)Cn1c(=O)n(CC(=O)OCCCC)c2ccccc21	none
Cc1ccc(C2=Nc3ccccc3SC(c3cccc([N+](=O)[O-])c3)C2)cc1 (configuration not stated)	KDM4E inh inconclusive, Sfp PPTase inh 8.91µM (no result: ALDH1A1 block)
CC(C)=NOC[C@@H](O)[C@@H]1O[C@@H]2OC(C)(C)O[C@@H]2[C@H]1O	none (no result: KDM4E inh, NPSR antag, RGS12 GoLoco inh)
O=C(CN1CCCCC1)Nc1ccccc1-c1ccccc1	ALDH1A1 block 18.9µM
CC1=C(C(=O)OCc2ccccc2)C(C2CC2)NC(=O)N1CCCCCC(=O)O (configuration not stated)	KDM4E inh inconclusive, ALDH1A1 block inconclusive (no result: NPSR antag)
OCc1cn(-c2ccccc2)nc1-c1cccnc1	none
COc1cc(C)c(C(C)C)cc1S(=O)(=O)N1CCOCC1	ALDH1A1 block 3.2µM
CC(C)(CC(=O)O)CC(=O)Nc1ccc(Oc2ccc(C(C)(C)C)cc2)nc1	ALDH1A1 block 8.9µM
Cc1c(/C=N/NC(=O)c2sc3ccccc3c2Cl)cnn1C	ALDH1A1 block 20µM
CCn1c(C)nc2cc(C(N)=O)ccc21	none (no result: ALDH1A1 block)
Cc1ccc(NC(=O)CN2C(=O)N/C(=C/c3ccc4c(c3)OCCO4)C2=O)cc1	none (no result: KDM4E inh, ALDH1A1 block, NPSR antag, RGS12 GoLoco inh)
CC1CCN(C(=O)CCc2nnc3ccc(N4CCC5(CC4)OCCO5)nn23)CC1	none (no result: KDM4E inh, ALDH1A1 block, NPSR antag, RGS12 GoLoco inh)
CN(C)CC/C=C1\c2ccccc2COc2ccccc21	KDM4E inh inconclusive, ALDH1A1 block 17.8µM!
N#CC1=C(SCC(=O)NC23CC4CC(CC(C4)C2)C3)NC(=O)C(C#N)C12CCCCC2 (configuration not stated)	ALDH1A1 block 1.12µM
N#CC(C#N)=CNCCN1CCN(C=C(C#N)C#N)CC1	none (no result: KDM4E inh, NPSR antag, FBPA coupling cs, Sfp PPTase inh)
O=C(c1ccco1)N(CCC(c1ccccc1)c1ccco1)Cc1ccc(F)cc1 (configuration not stated)	ALDH1A1 block 14.1µM, NPSR antag inconclusive
O=C(O)c1cc(-c2ccc(/C=C3\NC(=O)N(c4ccc(Cl)cc4)C3=O)o2)ccc1Cl	KDM4E inh inconclusive, ALDH1A1 block inconclusive, Sfp PPTase inh 50µM
O=C(NCCOc1ccc(Cl)cc1)C1CC(=O)N(c2ccc(F)cc2)C1 (configuration not stated)	ALDH1A1 block 25.1µM
COC(=O)c1cccc(NS(=O)(=O)c2cccs2)c1C	ALDH1A1 block inconclusive
COc1cc(C(=S)N2CCN(C(c3ccccc3)c3ccccc3)CC2)cc(OC)c1O	Sfp PPTase inh 16µM (no result: KDM4E inh, ALDH1A1 block, NPSR antag, RGS12 GoLoco inh)
O=C(NNS(=O)(=O)c1ccccc1)c1cccnc1	none
O=C(NC1CSC/C1=N\O)c1ccccc1 (configuration not stated)	ALDH1A1 block 22.4µM
CCOc1ccc(Br)cc1S(=O)(=O)Nc1ccc(Cl)c(S(=O)(=O)N(C)C)c1	ALDH1A1 block 0.355µM (no result: RGS12 GoLoco inh)
O=C(N/N=C/c1c[nH]c2ccccc12)c1sc2ccccc2c1Cl	ALDH1A1 block inconclusive
CCCc1nc2ccccc2c(=O)n1CC(=O)c1ccc(F)cc1	none (no result: KDM4E inh, ALDH1A1 block, NPSR antag, RGS12 GoLoco inh)
O=C(COC(=O)c1ccccn1)Nc1ncc(C(F)(F)F)cc1Cl	ALDH1A1 block inconclusive
CCCOc1ccc(NC(=O)c2c(-c3ccccc3)noc2C)cc1	none
Cn1c(=O)c2cc(NCc3ccccc3)nnc2n(C)c1=O	ALDH1A1 block inconclusive, FBPA coupling cs -59, Sfp PPTase inh inconclusive
CCCOc1ccc(N2C(=O)CC(N3CCN(c4nc5ccccc5s4)CC3)C2=O)cc1 (configuration not stated)	ALDH1A1 block 14.1µM
O=[N+]([O-])c1ccc(-n2nnnc2CN2CCCCC2)cc1	ALDH1A1 block 20µM
CCOC(=O)C1=C(C)NC(=O)NC1c1ccc(-c2ccccc2F)o1 (configuration not stated)	ALDH1A1 block 20µM
CC(NC(=O)CNC(=O)c1cccc(Cl)c1)c1ccccc1 (configuration not stated)	none (no result: KDM4E inh, ALDH1A1 block, NPSR antag, RGS12 GoLoco inh)
